# Assay outcomes from PubChem.
# ST2 inh: blocks human ST2 binding to IL-33. AlphaLISA ST2-Fc/biotin-IL-33 interaction, 1 h. inhibition, % for hits at 17 µM. hit rate 2.3% among 78,000. AID 1259354; in the data active means inhibition above about 30%
# Target sequence (Q01638 whole entry, looked up): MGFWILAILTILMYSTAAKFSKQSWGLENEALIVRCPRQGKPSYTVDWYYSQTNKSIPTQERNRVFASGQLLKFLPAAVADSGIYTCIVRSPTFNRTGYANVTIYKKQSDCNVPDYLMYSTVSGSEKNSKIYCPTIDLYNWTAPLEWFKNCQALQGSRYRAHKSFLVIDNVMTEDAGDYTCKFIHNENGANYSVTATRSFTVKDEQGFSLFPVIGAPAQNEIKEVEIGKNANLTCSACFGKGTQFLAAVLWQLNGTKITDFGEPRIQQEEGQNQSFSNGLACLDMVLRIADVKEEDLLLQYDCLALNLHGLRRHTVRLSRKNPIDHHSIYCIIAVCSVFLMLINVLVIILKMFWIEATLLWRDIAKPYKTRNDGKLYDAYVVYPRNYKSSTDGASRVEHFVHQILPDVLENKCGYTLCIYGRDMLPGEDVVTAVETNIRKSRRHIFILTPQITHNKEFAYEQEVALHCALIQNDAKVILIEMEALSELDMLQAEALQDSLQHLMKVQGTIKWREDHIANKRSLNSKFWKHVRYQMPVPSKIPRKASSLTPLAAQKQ
# * marks the source's active call; other numbers are inactive results; i = inactive; ! = not active in a repeat. Shown is part of a subset that was picked to be rich in hits.
SMILES,ST2 inh
CCCCN(CC)S(=O)(=O)c1ccc(C(=O)Nc2nnc(COC)o2)cc1,i
COc1ccccc1/C=C/C1=NC(=C\c2ccccc2Cl)/C(=O)O1,i
CCc1nc(N2CCC(N3CCCC(C(=O)N4CCCC4)C3)CC2)ncc1C (stereo not drawn),i
O=C1CCCC2=C1C(c1cccs1)n1nc(Cc3ccccc3)nc1N2 (stereo not drawn),i
O=C(NCc1cccc(CNC(=O)c2cccc(F)c2)c1)c1cccc(F)c1,i
CC(=O)n1cc(/C=C2/C(=O)NC(=O)N(c3ccc(C)cc3)C2=O)c2ccccc21,i
COc1ccc2c(c1)C(C)=CC(C)(C)N2,42%*
COc1ccc(-n2nc3c(c2NC(=O)c2ccc(OC)cc2OC)CSC3)cc1,i
COC(=O)[C@@H]1Cc2ncn(Cc3ccc(OC)cc3)c2CN1Cc1cccc(C#N)c1,41%*
Cc1ccc(-c2noc([C@@H]3C[C@H](NS(=O)(=O)c4ccc(C)cc4)CN3C)n2)cc1,i
O=C(O)C1CCC(CNS(=O)(=O)c2ccccc2)CC1 (stereo not drawn),i
O[C@@H]1CN(c2nnnn2-c2ccccc2)CC[C@H]1c1ccc2c(c1)OCO2,i
O=C(CCCn1c2ccccc2c(=O)c2ccccc21)Nc1ccc(F)cc1F,i
N#Cc1ccc(C(=O)Nc2ccc(-c3nc4ccccc4s3)cc2)cc1,32%*
O=S(=O)(NCc1nc2cccnc2n1Cc1ccccc1)c1ccccc1Cl,i
COc1cccc(OC)c1C(=O)Nc1ccc(I)cc1,i
N#Cc1c(C(F)(F)F)cc(NCCN2CCOCC2)n2c1nc1ccccc12,34%*
O=C(O)c1ccc(NC2=CC(=NS(=O)(=O)c3ccccc3)c3ccccc3C2=O)cc1,48%*
Cc1cccc(CSC2=NCCN2C(=O)c2ccccc2Br)c1,i
COCc1cc(C)nc(SCC(=O)c2ccc(C)cc2C)c1C#N,i
COC(=O)C(C)Sc1nc2c(c(=O)n1-c1ccc(F)cc1)SCC2 (stereo not drawn),i
Cc1ccc(OCC(=O)Nc2sc(C)c(C)c2C(N)=O)c(Br)c1,i
CCc1ccc(C2CC(c3ccc(OC)cc3)n3ncnc3N2)cc1 (stereo not drawn),i
O=C1N=C(N2CCCC2)S/C1=C\c1ccccc1O,i
N#C/C(=C\Nc1ccccc1F)c1nc(-c2cc3cc([N+](=O)[O-])ccc3oc2=O)cs1,i
SMILES,ST2 inh
Cc1ccc(C(=O)NCCC(=O)N2CCc3nc(C)n(C)c(=O)c3CC2)cc1,i
COc1ccccc1/C=C/C1=NC(=C\c2ccc(Cl)cc2)/C(=O)O1,i
COc1cc(/C=C2/C(=O)NN(c3ccc(Cl)cc3)C2=O)cc(OC)c1O,30%*
CC(C)c1ccc(NC2=NC3CS(=O)(=O)CC3S2)cc1 (stereo not drawn),i
Cc1ccc(N=Cc2nc(-c3ccc(Br)cc3)oc2O)cc1Cl,i
Cc1ccc(NC(=O)c2ccccc2C)cc1OCc1cc(=O)n2cccc(C)c2n1,33%*
CCc1ccc(S(=O)(=O)N(CC)CC)cc1,i
CN(CCCNC(=O)C1CCCN1c1nnc(N2CCCC2=O)s1)C1CCCCC1 (stereo not drawn),i
O=C(Nc1nc2c(ccc3ccccc32)s1)c1cc(=O)c2ccccc2o1,i
O=C(O)c1nn(CCO)c2c1CN(C(=O)C1(c3ccccc3)CCCC1)CC2,i
O=C(Nc1ccc(F)cc1)c1cc2cc3ccc(Cl)cc3nc2o1,37%*!
COc1ccc(/C=C2/SC(N3CCN(C)CC3)=NC2=O)cc1OC,i
COC(=O)c1cc2n(n1)CCN(c1cncc(C(=O)N3CCCCC3)n1)C2,i
O=S1(=O)N(Cc2ccccc2F)CCN1Cc1ccccc1Cl,i
COc1cccc(-c2noc3c2CN(C(=O)CC2=CCCCC2)CC3)c1,i
Cc1ccccc1-c1nc2cc(NC(=O)c3ccc4c(c3)OCCO4)ccc2o1,i
CCOc1ccc(N2C(=O)S/C(=C\c3ccc(O)cc3)C2=O)cc1,i
Cc1nc2nc(C)c(NC(=O)Nc3cc(Cl)ccc3C)c(=O)n2[nH]1,i
N[C@@H]1CC[C@@H](NC(=O)c2cc(=O)n(-c3ccccc3)[nH]2)C1,i
O=C1CC(c2ccccc2)CC2=C1C(c1cc(Br)ccc1F)Nc1ccccc1N2 (stereo not drawn),i
CC(=O)NC(=O)c1cc2cc(Cl)cc(Cl)c2oc1=Nc1ccc(C#N)cc1,i
COc1ccc(OC)c(N=Cc2c(O)c(OC)cc(Br)c2Br)c1,i
COCC(=O)N[C@H]1CC[C@]2(C)CC[C@@H]([C@H](C)C(=O)N3CCC[C@@H]3COC)[C@H](O)[C@H]2[C@@H]1C,i
Oc1ccccc1C1=Nc2ccccc2N=C(c2ccccc2)C1,i
COc1ccc(C(=O)CSc2nnc(C(O)c3ccccc3)n2-c2ccccc2)cc1 (stereo not drawn),i
SMILES,ST2 inh
COc1ccc([N+](=O)[O-])cc1NC(=O)COc1ccc(C)cc1Br,i
Cc1ccc(C(=O)NCc2ccco2)cc1,i
CCOc1ccc(/C=C2/OC(=O)c3c2cc(C)[nH]c3=O)cc1OC,51%*
Cc1ccccc1N1C(N)=C(C#N)C(c2ccc(F)cc2)C2=C1CCCC2=O (stereo not drawn),i
O=c1oc2ccc(NS(=O)(=O)c3ccc(Br)cc3)cc2s1,i
CNC(=O)CN1C(=O)/C(=C\c2ccc(C(F)(F)F)cc2)Sc2ccccc21,i
CC1CCCN(c2ncnc(N)c2[N+](=O)[O-])C1 (stereo not drawn),i
COc1cc2sc(C)nc2c2ccccc12,i
COc1ccc(Nc2cc(C)nc3ncnn23)cc1,i
Cc1ccccc1/C=C1\Sc2ccccc2N(CC(=O)NC(C)c2ccccc2)C1=O (stereo not drawn),32%*
CN(CCc1ccccc1)[C@@H]1[C@H](O)[C@H](CO)O[C@@H]1CNS(=O)(=O)c1ccc(Cl)cc1,i
Cc1nnsc1CN(C)Cc1c(-c2ccccc2)nc2ccccn12,i
Cc1cc(C)c(C2C(C#N)=C(N)OC3=C2C(=O)CC(C)(C)C3)c(C)c1 (stereo not drawn),i
COC(=O)c1ccccc1Sc1c(-c2ccccc2)nc2sccn12,i
O=[N+]([O-])c1cc(C(F)(F)F)ccc1NCCc1ccccc1,33%*
Cc1cc(C)n(-c2ccccc2)n1,i
N#CC1=C(N)SC(N)=C(C#N)C1c1ccc(Cl)cc1Cl,i
Cc1cc(NCCN2CCCC(CO)C2)nc(-c2ccccc2)n1 (stereo not drawn),i
CCOc1ccc(Br)cc1/C=C(\C#N)c1nc2ccccc2[nH]1,i
COc1ccccc1N1CCN([C@@H]2[C@H](O)[C@H](CO)O[C@@H]2CNC(=O)C2CCCC2)CC1,i
C=CCn1c(O)c(C2=c3cc(Br)ccc3=NC2=O)c2ccccc21,37%*
CC(=O)c1ccc(N=Cc2c(C)[nH]n(-c3ccccc3)c2=O)cc1,i
COC1(C#CC(=O)c2ccc([N+](=O)[O-])cc2)CCCCC1,61%*
Cc1cc(-n2cccn2)ccc1CN1CCN(c2cc(=O)[nH]c(N)n2)CC1,40%*
CCOc1ccc(/C=C2\N=C(c3ccccc3OC)OC2=O)cc1OCC,34%*
SMILES,ST2 inh
COc1cc(O)c2c(=O)c(OC)c(-c3cc(O)c(OC)c(OC)c3)oc2c1,94%*
Cc1nc2c(ccc3nc(NC(=O)c4ccccc4)sc32)s1,i
Cc1ccc(OCCN(C)C(=O)c2ccc(Cn3nnnc3C)cc2)c(C)c1,i
COc1ccc(CCNc2oc(COc3cccc(C)c3)nc2C#N)cc1,30%*
Cc1ccc(CNC(=O)CN2C(=O)/C(=C/c3ccccc3F)Sc3ccccc32)cc1,i
Cc1c(CN2CCC3(CC2)C(=O)NCCN3C)[nH]c2c(C)cccc12,30%*
